WT yeast gro inh: growth inhibition of WT strain, primary screen, mitochondrial fusion inhibitor project, WT and mutant strains, chemical genetic. mitochondrial fusion phenotypic screen. inhibition, % at 10 µM. actives 2.1% (n = 190,000). AID 1362, 2008; in the data active = inhibition above about 58%; tested in S. cerevisiae
RAM inhibit: inhibitors of the yeast RAM network, primary screen, dse1pr::URA3 reporter, 5-FOA selection; S. cerevisiae dse1pr::URA3 reporter, 5-FOA growth OD615, 2 d; analog-sensitive cbk1-as2 kinase mutant strain; inhibition, % at 50 µM; actives 1.8% (n = 190,000);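 active = inhibition above a set limit, 3 SD over mean compound inhibition, cut at about 8.4% in these data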;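 note: inhibition rescues growth on 5-FOA so higher OD means more RAM inhibition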
Lmaj promast: Leishmania major promastigote growth inhibition, primary screen; Leishmania major promastigotes, resazurin fluorescence viability; inhibition, % at 10 µM; actives 9% (n = 200,000); in the data active = inhibition above about 50%;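 note: promastigotes grown with compound for 44 hours at 28 °C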
CHOP inh: inhibitors of CHOP promoter induction, primary screen, cell-based, unfolded protein response, luciferase reporter; CHO-K1 CHOP-promoter luciferase, tunicamycin-induced, 15-18 h; inhibition, % at 10 µM; actives 3.8% (n = 220,000);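 active = compounds that reduced the stress-induced luciferase reporter signal by more than about 70% of percent inhibition, limit read from the data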
RAM efflux-def: 5-FOA growth of efflux-deficient control yeast, dose response, counter-screen for RAM network inhibitor project, S. cerevisiae, OD615; shares compounds with RAM inhibit; S. cerevisiae efflux-deficient reporter strain, 5-FOA growth OD615, 2 days; max inhibition, %; 1,200 tested, under 10 active; AID 1305, 2008; call rule not given here
Numbers stand for hits; - = inactive; . = not tested or not shown. A selection: hits, their analogues and other compounds. The true share with any hit is near 13%.

SMILES	WT yeast gro inh	RAM inhibit	Lmaj promast	CHOP inh	RAM efflux-def
O=C(N1CCOCC1)N1CCC(c2nc(-c3ccc(S(=O)(=O)N4CCOCC4)cc3)no2)CC1	-	-	-	-	.
CCOC(=O)c1c(NC(=O)CSc2nnc(Cc3ccccc3)o2)sc(C)c1C	-	14.2	-	-	-
COc1ccccc1N1CCN(C(=O)CN(C)S(=O)(=O)c2ccc3c(c2)c(=O)n(C)c(=O)n3C)CC1	-	-	-	-	.
CCN(CC(=O)Nc1ccc2c(c1)OCO2)Cc1nc2ccccc2c(=O)[nH]1	-	-	-	-	.
O=C(CCN1CCCCC1)NNC(=O)C12CC3CC(CC(C3)C1)C2	-	-	-	-	.
O=C(CC1SC(=Nc2ccc(OC(F)F)cc2)N(CCC2=CCCCC2)C1=O)Nc1ccccc1F (stereo unspecified)	-	11.5	96.4	-	-
CCOc1ccc2nc3c(cc2c1)CN(CCOC)C(=NCCOC)S3	-	13.9	-	-	-
O=c1c(/C=N/O)coc2ccc3ccccc3c12	-	23	-	-	-
CCSC1=C(C#N)C2(CCCCC2)C(C#N)=C(N)N1	-	-	-	-	.
O=C(OCc1ccccc1)/C(=C/c1cccc2ccccc12)NC(=O)c1ccccc1	-	-	-	-	.
CCN(CC(O)CON=C1c2ccccc2-c2ccccc21)S(=O)(=O)c1ccc(Cl)cc1 (stereo unspecified)	-	20	100	-	-
CCOc1ccc(/C=C/C(O)=C2/C(=O)N(C)C3(C)CC2c2ccccc2O3)cc1OC (stereo unspecified)	-	11	65	-	-
Cc1cc(=O)[nH]c(NN=C2C3CC4CC(C3)CC2C4)n1	.	.	.	-	.
Cc1c(C(=O)C(=O)NCC2CCCO2)c2ccccc2n1C (stereo unspecified)	-	-	-	-	.
Cn1cccc1CC(=O)NNC(=S)NC(=O)c1ccc(F)cc1	.	.	.	-	.
Cc1ccc(-c2nc(CSCC(=O)N3CCOCC3)c(C)o2)cc1	-	-	-	-	.
COc1cccc(Nc2ncc(C#N)c(N)n2)c1	.	.	.	-	.
O=C(OCC#CCSc1nnc(-c2cccc3ccccc23)o1)c1cccs1	-	14	-	-	-
O=C(NCCc1ccccc1)c1oc2ccccc2c1COc1ccccc1	-	19	-	-	-
O=c1oc2ccccc2c(Nc2cccc3cccnc23)c1[N+](=O)[O-]	-	-	-	-	.
CCc1ccccc1NC(=O)/C(C#N)=C/c1ccc(Sc2ccccc2)o1	-	16.4	92.9	-	-
COCCNc1nc(SCc2ccccc2)nc2sc3c(c12)CCC3	-	14.2	-	-	-
O=C(O)c1ccn2c(C(=O)c3ccccc3)c(-c3ccccc3)cc2c1	.	.	.	-	.
Brc1cccc(CNCCCN2CCOCC2)c1	-	-	-	-	.
CCCC(CCC)=NNc1ccc(S(=O)(=O)Nc2ccccc2OC)cc1[N+](=O)[O-]	-	16	-	-	-
SMILES	WT yeast gro inh	RAM inhibit	Lmaj promast	CHOP inh	RAM efflux-def
COc1cc2nc(CN(C)Cc3nc4ccccc4c(=O)[nH]3)[nH]c(=O)c2cc1OC	-	-	-	-	.
O=C(/C=C/c1ccc2c(c1)OCO2)NCCSCc1c(Cl)cccc1Cl	-	15	-	-	-
CCn1c(-c2ccccc2Cl)nn(CC(=O)Nc2ccccc2C)c1=S	-	-	-	-	.
COC(=O)c1cc(=O)n(Cc2ccc(F)cc2)c(=NCc2ccc(F)cc2)s1	-	14	-	-	-
CCc1nnc(NC(=O)CSc2nc(-c3ccccc3)cc(-c3ccc(OC)cc3)c2C#N)s1	-	-	-	-	.
CCOc1cc(/C=N/N=C2/NC(=O)C(CC(=O)O)S2)ccc1OS(=O)(=O)c1ccc(C)cc1 (stereo unspecified)	-	12	-	-	-
O=C(c1cnc(-c2ccccc2)s1)c1ccc(Cl)cc1Cl	64	13	-	-	-
CCOC(=O)c1cccc(NC(=O)CSc2nnc(COc3ccccc3)n2CC)c1	-	13.7	-	-	-
Cc1ccc(OCCn2cc(/C=C(\C#N)C(=O)NCC3CCCO3)c3ccccc32)cc1 (stereo unspecified)	-	14	-	-	-
O=C(OCC(=O)N1CCc2ccccc2C1)c1cccnc1Cl	-	-	-	-	.
Cc1ccc(NC(=O)CSc2ccccc2NC(=O)c2cccc(Cl)c2)cc1Cl	-	-	-	-	.
COCCNC(=O)CSc1nnc(CCCN2C(=O)c3cccc4cccc(c34)C2=O)n1-c1ccccc1	-	-	-	-	.
COc1ccccc1/C=C(/C(=O)OCC(=O)Nc1ccccc1C(C)C)c1ccccc1	-	12	-	-	-
Nc1ccc(C(=O)c2cccs2)cc1[N+](=O)[O-]	-	13	-	-	-
C=CCOc1c(Br)cc(CNc2ccc(NC(=O)C(C)C)c(OC)c2)cc1OCC	-	12	-	-	-
CC(=O)c1cc(C(=O)N2CCCC(CCC(=O)N(C)CCc3ccccn3)C2)cs1 (stereo unspecified)	-	-	-	-	.
COc1ccc2c(CC(=O)OCC(=O)Nc3cc(C)c(C)cc3[N+](=O)[O-])coc2c1	-	12	-	-	-
CCOCCCNCC(=O)Nc1ccc(S(=O)(=O)NC(C)CC)cc1 (stereo unspecified)	-	-	-	-	.
Cc1cc(=O)n2c3ccccc3n(CC(O)CN3CCC(C)CC3)c2c1C#N (stereo unspecified)	-	-	-	-	.
CCCCOc1ccc(S(=O)(=O)Nc2cc(OC)ccc2OC)cc1	-	11	-	-	-
COc1ccc(NC(=O)C2CC(c3ccc(OC)c(OC)c3)=NO2)cc1OC (stereo unspecified)	-	-	-	-	.
Cc1nn(C)c(C)c1NC(=O)c1ccccc1NC(=O)Nc1ccccc1	.	.	.	-	.
O=C(CCC1CCCCC1)Nc1ccccc1-c1ccccc1	-	25	-	-	-
CCOC(=O)c1ccc(NC(=O)C(=O)NCc2ccco2)cc1	-	-	-	-	.
COCC(C)n1c(SCc2ccc(OC)c(F)c2)nc2ccccc2c1=O (stereo unspecified)	74	14	100	-	-
SMILES	WT yeast gro inh	RAM inhibit	Lmaj promast	CHOP inh	RAM efflux-def
Cc1c(C=N)c(O)n(C)c(=O)c1C#N	.	.	.	-	.
CNC(=O)CSc1nnc(SCCC(=O)O)s1	-	-	-	-	.
COc1cc(/C=N/Nc2ccc(Cl)cc2)ccc1OC(=O)c1cccs1	-	12	-	-	-
O=C(Nc1ccccc1)N1CCNCC1	.	.	.	-	.
Cc1nc2c(c(=O)n1CCC(C)C)c1nc3ccccc3nc1n2CC1CCCO1 (stereo unspecified)	.	.	.	-	.
O=C(NCc1ccccc1Cl)C(=O)NCC(c1ccco1)N1CCOCC1 (stereo unspecified)	-	-	-	-	.
CCCn1c2c(c(O)c(C(=O)Nc3ccccc3)c1=O)CCCC2	-	12	-	-	-
N#C/C(=C\C1=C(N2CCOCC2)C(=C/c2cccc([N+](=O)[O-])c2)/CC1)C(=O)Nc1ccccc1F	-	11.4	-	-	-
OC(CCN1CCCCC1)(c1ccccc1)C1CCCCC1 (stereo unspecified)	-	-	-	-	.
CCOC(=O)C(C)(C)N(Cc1cccc(C)c1)S(=O)(=O)c1cccc([N+](=O)[O-])c1	-	12.6	-	-	-
